This is part of a sample that, as a whole, favours compounds with a hit. Of some 83,000 tested, about 20% had one in any assay.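 Results are percent growth after 48 hours of single-concentration exposure. 100 means growth as in untreated cells, lower positive values show inhibition; negative values down to -100 show cell death.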 Unmarked numbers belong to inactive results. Active and inactive are the calls of the source. The calls were made as follows: active = growth percent below 10; inactive = the rest.

Some test systems named below: NCI-H23 lung; NCI-H226 lung; NCI-H322M lung; HOP-62 NSCLC; NCI-H460 lung; HOP-92 NSCLC; NCI-H522 lung; A549/ATCC NSCLC; 786-0 renal; COLO 205 colon; DU-145 prostate; K-562 leukemia; MALME-3M melanoma; MDA-MB-231 breast; SF-268 CNS; SF-295 CNS; SF-539 CNS; UACC-257 melanoma; M14 melanoma.
Assay in all cases: NCI-60 one-dose screen, 48 h (100 = growth as untreated, 0 = no growth, -100 = all killed)
Common to all, as to conditions: 10 µM

Regarding `O=C(CSc1nnc(-c2ccc3nc(-c4ccc(Cl)cc4)[nH]c3c2)o1)Nc1ccc(Br)cc1`, the growth is -82.9% (active) in the assay with NCI-H23 lung; -62.9% (active) with NCI-H226 lung; -40.8% (active) in the assay on NCI-H322M lung; -66.9% (active) in the assay on HOP-62 NSCLC; -82.7% (active) in the assay on NCI-H460 lung; -11.3% (active) in the assay on HOP-92 NSCLC. The growth is -67.9% (active) with NCI-H522 lung; -54.9% (active) with A549/ATCC NSCLC; -74.9% (active) with 786-0 renal; 0.691% (active) in the assay with COLO 205 colon; 11.7% in the assay on DU-145 prostate; 5.15% (active) with K-562 leukemia. In addition, the growth with MALME-3M melanoma was -81% (active); in the assay with MDA-MB-231 breast, -97.3% (active); with SF-268 CNS, 0.811% (active); in the assay with SF-295 CNS, -89.4% (active); in the assay on SF-539 CNS it was -95.2% (active); with UACC-257 melanoma it was -12.9% (active). The growth in the assay on M14 melanoma was -84.4% (active).

For `CCOc1ccc(Nc2nc3ccccc3nc2Nc2ccc(OCC)cc2)cc1`, the growth in the assay on NCI-H23 lung was 55.2%; with NCI-H226 lung, 85.6%; in the assay with NCI-H322M lung, 71.3%; in the assay with HOP-62 NSCLC, 64.9%; in the assay with NCI-H460 lung it was 17.2%; with HOP-92 NSCLC it was 27.6%. Further, the growth is 55.9% in the assay with NCI-H522 lung; 41.3% in the assay with A549/ATCC NSCLC; 32.1% in the assay with 786-0 renal; 95.9% with COLO 205 colon; 45.1% in the assay with DU-145 prostate; 30.2% in the assay with K-562 leukemia. Moreover, the growth was 83.7% in the assay with MALME-3M melanoma; 67.7% with MDA-MB-231 breast; 40% in the assay on SF-268 CNS; 43.3% in the assay on SF-295 CNS; 80.8% in the assay with SF-539 CNS; 75% in the assay with UACC-257 melanoma. Moreover, the growth in the assay on M14 melanoma is 37.6%.

`COc1ccc(OC)c(-c2cc(-c3c[nH]c4ccccc34)nc(N)c2C#N)c1`: the growth with NCI-H23 lung is -9.65% (active); in the assay on NCI-H226 lung, 14%; with NCI-H322M lung it was 24.8%; with HOP-62 NSCLC, 10% (active); in the assay with NCI-H460 lung it was -42.5% (active); with HOP-92 NSCLC it was -36.8% (active). In addition, the growth was -5.53% (active) in the assay with NCI-H522 lung; 21.1% with A549/ATCC NSCLC; -52.3% (active) in the assay with 786-0 renal; -23.2% (active) with COLO 205 colon; 13% with DU-145 prostate; 8.61% (active) in the assay with K-562 leukemia. Moreover, the growth with MALME-3M melanoma was -3.02% (active); in the assay with MDA-MB-231 breast, 12.8%; in the assay with SF-268 CNS, 9.75% (active); with SF-295 CNS it was -69.4% (active); in the assay with SF-539 CNS, -60.3% (active); with UACC-257 melanoma, 22.4%. Further, the growth in the assay with M14 melanoma is -8.47% (active).

Consider `O=C(N/C(=C1/OCCN1Cc1ccccc1)[P+](c1ccccc1)(c1ccccc1)c1ccccc1)c1ccccc1`, for which the growth was -5.42% (active) in the assay with NCI-H23 lung; -5.51% (active) with NCI-H226 lung; 58.7% in the assay with NCI-H322M lung; 44.8% with HOP-62 NSCLC; 3.22% (active) with NCI-H460 lung; -16.5% (active) with HOP-92 NSCLC. The growth was -6.25% (active) in the assay with NCI-H522 lung; 47.6% in the assay with A549/ATCC NSCLC; 4.98% (active) in the assay on 786-0 renal; 4.11% (active) with COLO 205 colon; -15.1% (active) with DU-145 prostate; 8.08% (active) in the assay with K-562 leukemia. Also, the growth in the assay on MALME-3M melanoma is -60.6% (active); with MDA-MB-231 breast, 0.242% (active); in the assay with SF-268 CNS, 21.1%; with SF-295 CNS, 31.4%; in the assay with SF-539 CNS it was 25.3%; in the assay with UACC-257 melanoma it was -4.84% (active). Besides, the growth in the assay on M14 melanoma is 19.4%.

With `CCOC(=O)c1sc(N/N=C(\C)c2ccc3c(c2)Nc2ccccc2S3)nc1C`, the growth was 13.9% in the assay with NCI-H23 lung; 34.8% in the assay with NCI-H226 lung; 45.2% in the assay on NCI-H322M lung; 43.7% with HOP-62 NSCLC; 5.63% (active) with NCI-H460 lung; -9.2% (active) with HOP-92 NSCLC. Moreover, the growth was 30.9% in the assay on NCI-H522 lung; 29.2% with A549/ATCC NSCLC; 33.6% in the assay on 786-0 renal; -42.2% (active) in the assay on COLO 205 colon; 44.9% with DU-145 prostate; 1.72% (active) in the assay with K-562 leukemia. Besides, the growth in the assay with MALME-3M melanoma is 31.9%; with MDA-MB-231 breast, 18.5%; with SF-268 CNS it was 56.9%; in the assay with SF-295 CNS it was -14.9% (active); in the assay with SF-539 CNS, 33.8%; with UACC-257 melanoma, 35.8%. The growth in the assay on M14 melanoma was 19.4%.

In the case of `Cc1ccc(-c2cc(C(=O)N=Nc3c(O)[nH]c4ccc(Br)cc34)c3ccccc3n2)cc1`, the growth is 51.2% in the assay with NCI-H23 lung; 65.3% in the assay on NCI-H226 lung; 80.9% in the assay on NCI-H322M lung; 86.1% in the assay on HOP-62 NSCLC; 47.3% in the assay with NCI-H460 lung; 87.6% in the assay on HOP-92 NSCLC. Also, the growth is 78.7% in the assay with NCI-H522 lung; 85.8% in the assay with A549/ATCC NSCLC; 88.6% in the assay with 786-0 renal; 108% with COLO 205 colon; 85.8% in the assay with DU-145 prostate; 17.8% in the assay on K-562 leukemia. Further, the growth in the assay on MALME-3M melanoma is 80.2%; with MDA-MB-231 breast, 41.7%; in the assay with SF-268 CNS it was 80.9%; in the assay on SF-295 CNS it was 76.5%; in the assay on SF-539 CNS it was 76%; in the assay on UACC-257 melanoma, 103%. The growth in the assay on M14 melanoma is 75.6%.

As for `O=C1CCC(N2Cc3c(NCc4ccc(-c5ccccc5)cc4)cccc3C2=O)C(=O)N1` (configuration not stated), the growth with NCI-H23 lung is 72.9%; with NCI-H226 lung, 55.1%; in the assay on NCI-H322M lung, 77.2%; in the assay on HOP-62 NSCLC it was 74.4%; in the assay on NCI-H460 lung, 36.4%; in the assay with HOP-92 NSCLC, 24.3%. Also, the growth in the assay with NCI-H522 lung is 82.7%; in the assay with A549/ATCC NSCLC it was 71.6%; in the assay on 786-0 renal, 70.8%; in the assay on COLO 205 colon it was 82%; with DU-145 prostate it was 85%; with K-562 leukemia, 72.4%. The growth in the assay with MALME-3M melanoma is 15.2%; with MDA-MB-231 breast, 22.2%; in the assay with SF-268 CNS, 68.1%; with SF-295 CNS, 81.9%; in the assay with SF-539 CNS it was 58.4%; with UACC-257 melanoma, 103%. Further, the growth with M14 melanoma was 75.4%.

On to `CCCCSc1nc(Nc2ccc(/C(C)=N/NC(N)=S)cc2)c(C#N)c(-c2ccccc2)n1`, for which the growth was 23.7% in the assay with NCI-H23 lung; 4.29% (active) with NCI-H226 lung; 59% in the assay on NCI-H322M lung; 41.1% in the assay with HOP-62 NSCLC; 12.1% with NCI-H460 lung; -19.7% (active) with HOP-92 NSCLC. Moreover, the growth in the assay with NCI-H522 lung is 39.6%; in the assay on A549/ATCC NSCLC, 12.8%; in the assay with 786-0 renal, 3.01% (active); with COLO 205 colon it was 59.6%; in the assay on DU-145 prostate, 36.2%; in the assay on K-562 leukemia, 33%. Further, the growth was 35.2% in the assay with MALME-3M melanoma; 18.3% in the assay on MDA-MB-231 breast; 67% with SF-268 CNS; 24.7% with SF-295 CNS; 19.3% in the assay with SF-539 CNS; 90.3% with UACC-257 melanoma. Moreover, the growth in the assay with M14 melanoma is 76.6%.

These data come from PubChem BioAssay (NCI).
